TbPYK inhibitor: qHTS of Trypanosoma Brucei Inhibitors. TbPYK enzyme, Kinase-Glo Plus ATP luminescence, 45 min. Potency, µM (doses to about 76.8 µM), for inactives: at the highest dose activity, negative = inhibition, most hits filed as inhibitors. 410,000 compounds, 0.12% hits. AID 624173, 2012; further: nearly all actives have a fitted effect of over 50% in size
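Screened from lowest to highest concentration, compounds were pinned into TbPYK/substrate mixtures, and ADP (130 uM final) was added. Plates sat at room temperature for 45 min prior to Kinase-Glo Plus detection by luminescence.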
RE007 growth inh: qHTS Assay for Inhibitors of the HIV-1 protein Vpr; S. pombe RE007 Vpr strain, BacTiter-Glo ATP luminescence, 24 h; Potency, µM (highest dose often 92.2 µM), inactives show at the top dose activity change, negative = less growth, hits mostly inhibitors; 360,000 compounds, 0.21% hits; AID 651644, 2012; active means well fitted falling curve with a large enough effect; inconclusive means small, poorly fitted or top-dose-only effect; inactive means no such curve, though single readings can be large or run the other way; further: nearly all actives have a fitted effect of over 50% in size
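Fission yeast strain RE007, carrying one chromosomally integrated HIV-1 vpr copy, was seeded at OD 0.01 in PMG+AL medium with 23 nL pinned compound. After 24 h at 30 °C and 99% humidity, viability was read by BacTiter-Glo luminescence.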
Sm TGR inh: qHTS Assay for the Inhibitors of Schistosoma Mansoni Peroxiredoxins | purified TGR, DTNB reduction, TNB absorbance 405 nm | Potency, µM (titrated, usually from 114 µM), for the others: top-dose activity change, negative = inhibition, most hits filed as inhibitors | 360,000 compounds, 3% hits | AID 485364, 2010; further: nearly all actives have a fitted effect of over 60% in size
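First, TGR (20 nM dispensed) and NADPH were mixed with compound. Second, a 15 min room-temperature incubation followed. Third, further NADPH and then DTNB were added to start the reaction. Finally, TNB absorbance was monitored kinetically.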
LmPK inh: qHTS Assay for Inhibitors of Leishmania Mexicana Pyruvate Kinase (LmPK); Potency, µM (series often up to 57.5 µM), for inactives: at the highest dose activity change, negative = inhibition, most hits filed as inhibitors; 290,000 compounds, 0.37% hits; AID 1721, 2009; Q27686; purified LmPK, Kinase-Glo ATP luminescence, 1 h
Target sequence (Q27686 whole entry, looked up): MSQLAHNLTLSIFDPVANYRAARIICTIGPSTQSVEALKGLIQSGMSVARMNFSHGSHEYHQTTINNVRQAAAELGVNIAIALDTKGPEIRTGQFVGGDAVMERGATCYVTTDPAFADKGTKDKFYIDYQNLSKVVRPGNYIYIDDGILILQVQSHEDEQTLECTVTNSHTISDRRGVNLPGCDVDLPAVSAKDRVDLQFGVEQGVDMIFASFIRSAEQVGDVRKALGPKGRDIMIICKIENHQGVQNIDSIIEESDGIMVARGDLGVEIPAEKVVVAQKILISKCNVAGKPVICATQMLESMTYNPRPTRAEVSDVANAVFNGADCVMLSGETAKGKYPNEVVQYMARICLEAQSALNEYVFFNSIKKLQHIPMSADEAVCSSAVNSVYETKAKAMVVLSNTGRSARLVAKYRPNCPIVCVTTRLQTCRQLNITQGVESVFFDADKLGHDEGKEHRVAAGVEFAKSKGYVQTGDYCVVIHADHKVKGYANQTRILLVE
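ATP generated from ADP (0.1 mM) and PEP (0.5 mM) by 0.1 nM LmPK over 1 h at room temperature (pH 7.2 imidazole buffer) was detected by coupled luciferase luminescence. Values were normalized to uninhibited and no-enzyme wells.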
* marks the source's active call; other numbers are inactive results; ? = inconclusive; nt = no result given; [ ] = remark or other dose. Hits are enriched below; roughly 3% of the tested compounds scored in any of these assays. Unless noted, the call rests on the fitted dose curve; in most records, active means well fitted curve in the direction sought with a large enough effect; inconclusive means small, poorly fitted or top-dose-only effect, or another doubt; inactive means no such curve, though single readings can be large; an effect the other way counts as inactive or inconclusive. On the % scale 0 is the no-effect control and ±100 the full control effect; potency means the concentration at half of the fitted maximal effect.

SMILES | TbPYK inhibitor | RE007 growth inh | Sm TGR inh | LmPK inh
COc1cccc(CN2CCNC(=O)C2CC(=O)NC2CCCC2)c1OC (stereo not drawn) | 2% | 2% | ? | -3%
COc1ccc(-n2c(-c3cccc(C)c3[N+](=O)[O-])n[nH]c2=S)cc1 | ? | -8% | -16% | ?
COc1ccc2c(c1)c1c(c(=O)n(Cc3ccccc3)c(=O)n1Cc1cccc(Cl)c1)n2C | 5% | nt | 8% | nt
COc1cc(/C=C/C(=O)Nc2nc3ccc(S(=O)(=O)N(C)C)cc3s2)cc(OC)c1OC | -4% | -14% | -5% | 0%
Cc1ccc2[nH]c3c(c2c1)CN(C(=O)CN1CC(C)OC(C)C1)CC3 (stereo not drawn) | 1% | -1% | 40µM* | 2%
Cc1cccc(S(=O)(=O)c2cn(Cc3ccc(F)cc3)c3cc(N4CCOCC4)c(F)cc3c2=O)c1 | -5% | nt | 25% | nt
CC(=O)Nc1ccc(NC2=C(Cl)C(=O)c3ccccc3C2=O)cc1 | -16% | 6% | 0.89µM* | -11%
CC1=CC(c2ccc(Cl)cc2)n2nc(NC(=O)CCCC(=O)O)nc2N1 (stereo not drawn) | -3% | 8% | 22µM* | -10%
CN(Cc1ccccc1)C(=C(Cl)Cl)C(=C1NCCN1)[N+](=O)[O-] | -3% | -1% | 35µM* | -3%
COc1ccc(C(=O)CCN2CCCCCC2)cc1 | 0% | 7.1µM* | 18% | 2%
O=C(COC(=O)c1cc2ccccc2cc1O)NC(=O)NCc1ccco1 | 3% | 6% | 45µM* | 0%
COc1ccc(C(=O)OCCCc2cc3ccccc3c(=O)o2)cc1 | 2% | 1% | 50µM* | nt
Cc1ccc(S(=O)(=O)Nc2ccc(-c3ccc(N4CCCCCC4)nn3)cc2)cc1C | 0% | nt | -5% | nt
CCOC(=O)C1CCN(C(=O)Nc2ccc3nc(-c4ccco4)c(-c4ccco4)nc3c2)CC1 | ? | -22% | 0.71µM* | -7%
NS(=O)(=O)c1ccc(N=Nc2ccc(=O)[nH]c2O)cc1 | -17% | 10% | 22µM* | 16%
COc1cc(CN2CCN(C(=O)CC(C)C)CC2)cc(OC)c1O | 8% | 7% | 13µM* | -8%
Cc1cc(C)c2nc(N(Cc3cccnc3)C(=O)CCS(=O)(=O)c3ccccc3)sc2c1 | 1% | nt | -29% | nt
COc1ccc(S(=O)(=O)N(C)C[C@@H]2OCc3cn(nn3)CCCC(=O)N([C@H](C)CO)C[C@H]2C)cc1 | -8% | 7% | nt | nt
CCCCn1c(N)c(N(Cc2ccccc2OC)C(=O)CN2C(=O)NC3(CCCC3)C2=O)c(=O)[nH]c1=O | -2% | 27% | 56µM* | nt
Cn1c(=O)c(C(=O)NNC(=O)c2ccc(Br)cc2)c(O)c2ccccc21 | 0% | 28µM* | -21% | 0%
Cc1cc(C)cc(OCC(=O)Nc2nc3c(s2)CC(C(C)(C)C)CC3)c1 (stereo not drawn) | 3% | nt | 7% | nt
[O-][n+]1onc2c1CCC(=N/O)/C2=N\Nc1ccccc1 | nt | nt | 18µM* | ?
CCOC(=O)CSC1=NC(=O)/C(=C/c2ccc(OC)cc2)S1 | -14% | ? | 6.3µM* | -24%
CCCCCOc1ccc(C(=O)CCN2CCOCC2)cc1 | -5% | 18µM* | 4µM* | 2%
O=C(N/N=C/c1ccc(N2CCOCC2)o1)c1cccc(C(F)(F)F)c1 | ? | 5% | 11µM* | -1%
SMILES | TbPYK inhibitor | RE007 growth inh | Sm TGR inh | LmPK inh
CS(=O)(=O)N(CC(=O)NCc1ccccc1)Cc1ccc(Cl)cc1 | -5% | -10% | 2% | -3%
Cc1ccc(O)c(NC(=O)CCS(=O)(=O)c2nc(-c3cccs3)cc(C(F)(F)F)n2)c1 | -6% | nt | 18µM* | nt
Cc1nc2nc(NC(=O)c3ccc(C(C)(C)C)cc3)[nH]n2c(=O)c1C | -1% | nt | -5% | nt
Cc1occc1-c1nnc(SCC(=O)N2CCCCC2)n1C | 1% | 7% | -2% | nt
Cc1cc2cc(C=C(C#N)C#N)c(Cl)nc2cc1C | 0% | nt | 3.2µM* | 3%
CN(C)CC(CCC(CN(C)C)C(=O)c1ccccc1)C(=O)c1ccccc1 (stereo not drawn) | -4% | 1% | 2µM* | 0%
O=C(Nc1ccc2c(c1)OCO2)c1ccc2c(c1)OCO2 | -3% | -18% | 7% | ?
Cn1cc(C(C[N+](=O)[O-])c2ccccc2)c2ccccc21 (stereo not drawn) | 2% | 0% | -31% | 7%
